The values below come from paper PMC4336329 (PLoS ONE, 2015).

The structures appear in SMILES notation. Out of some 310,000 compounds screened, about 14,000 (4.5%) showed an effect of 50% or more. Effects have a minus sign here. For the sample, strong results were picked, then their nearest neighbours and some compounds at random.
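Also: peak tail current of the secondary pulse compared with the same well before compound.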

In this assay the target is human ether-à-go-go-related gene (hERG) potassium channel (human, UniProt Q12809). The assay is described as follows: primary screen, population patch clamp on CHO cells stably expressing hERG; higher = less effect of the substance. Here is the method: Briefly, Chinese hamster ovary (CHO) cells stably expressing the hERG channel were dislodged from tissue culture flasks and dispensed into PPC plates. […] During the recording, background leak currents were estimated by a 100 ms step to -80 mV from an initial holding potential of -70 mV and subtracted from the subsequent current measurement. The campaign was conducted in two phases using slight differences in recording protocol. In the first phase, the initial voltage pulse used a 100 ms step to -30 mV from a holding potential of -70 mV, a 2 s conditioning step to +25 mV, and a 2 s test step to -30 mV. During the second phase of the screen, the potential during the conditioning step was raised to +45 mV. In both phases of the campaign, a secondary voltage pulse was applied using the same parameters as the second phase initial pulse. The initial and secondary pulses were applied in the absence of compound, and upon application of 1 μM and 10 μM test concentrations. […]
Sequence of human ether-à-go-go-related gene (hERG) potassium channel (Q12809 whole entry, looked up): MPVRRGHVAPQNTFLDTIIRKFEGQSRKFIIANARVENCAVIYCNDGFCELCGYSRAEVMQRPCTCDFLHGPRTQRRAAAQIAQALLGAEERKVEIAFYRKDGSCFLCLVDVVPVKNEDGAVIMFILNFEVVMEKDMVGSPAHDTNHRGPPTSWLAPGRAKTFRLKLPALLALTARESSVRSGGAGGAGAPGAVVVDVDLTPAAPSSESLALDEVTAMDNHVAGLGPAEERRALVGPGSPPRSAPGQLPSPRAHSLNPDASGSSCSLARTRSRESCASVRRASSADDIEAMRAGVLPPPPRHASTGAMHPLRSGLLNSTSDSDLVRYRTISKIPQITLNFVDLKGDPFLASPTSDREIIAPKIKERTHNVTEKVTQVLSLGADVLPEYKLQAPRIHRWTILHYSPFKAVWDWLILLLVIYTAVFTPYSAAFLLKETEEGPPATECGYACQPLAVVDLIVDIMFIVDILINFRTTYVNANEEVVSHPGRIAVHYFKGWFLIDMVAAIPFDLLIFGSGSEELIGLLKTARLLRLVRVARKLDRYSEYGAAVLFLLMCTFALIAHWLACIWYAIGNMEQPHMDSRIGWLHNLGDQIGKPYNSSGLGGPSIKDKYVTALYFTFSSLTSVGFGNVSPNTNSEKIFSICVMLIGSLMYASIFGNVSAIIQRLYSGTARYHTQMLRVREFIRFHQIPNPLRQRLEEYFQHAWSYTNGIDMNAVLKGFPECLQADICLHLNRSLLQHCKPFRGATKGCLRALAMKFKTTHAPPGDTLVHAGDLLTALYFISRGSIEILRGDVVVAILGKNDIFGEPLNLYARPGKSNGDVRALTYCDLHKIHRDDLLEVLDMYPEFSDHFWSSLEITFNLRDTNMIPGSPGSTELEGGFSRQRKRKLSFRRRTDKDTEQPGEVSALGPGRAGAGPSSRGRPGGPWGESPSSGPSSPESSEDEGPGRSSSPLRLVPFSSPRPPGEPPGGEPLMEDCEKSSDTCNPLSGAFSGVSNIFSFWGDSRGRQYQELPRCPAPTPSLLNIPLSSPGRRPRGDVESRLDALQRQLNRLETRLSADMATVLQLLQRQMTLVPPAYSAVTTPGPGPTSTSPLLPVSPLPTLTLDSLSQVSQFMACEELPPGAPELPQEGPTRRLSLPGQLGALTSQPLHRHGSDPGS
As for `CCOC(=O)C1(CCc2ccccc2)CCN(C(C)CSC)CC1` (stereo not shown), the “hERG current change (%, negative = inhibition) at 10uM” value was -66.6%. Under `CCn1cc(C(=O)NCc2ccco2)c(=O)c2cc(S(=O)(=O)N3CCCCCC3)ccc21` stands -53.3%. Turning to `O=C1C=C(NCc2ccncc2)CC(c2ccccc2)C1` (stereo not shown), the “hERG current change (%, negative = inhibition) at 10uM” value is recorded as -70.7%.

As for `CN1CCSc2ccc(C(=O)NCc3cccc(F)c3)cc21`, the “hERG current change (%, negative = inhibition) at 10uM” value is recorded as 16.6%.

As to `CCOC(=O)N1CCN(C(=O)CN(C2CCCCC2)S(=O)(=O)c2ccc(Cl)cc2)CC1`, the “hERG current change (%, negative = inhibition) at 10uM” value worked out at -47.8%. In the case of `CC12CCC(=O)N1C(C(=O)Nc1ccc(S(=O)(=O)N3CCCCC3)cc1)CS2` (stereo not shown) it was -5.09%; in that of `COc1ccc(CCN2C(=O)CC(N3CCN(S(=O)(=O)c4ccccc4)CC3)C2=O)cc1` (stereo not shown), -18.7%. On to `CCOc1cccc(CN2CCCC(CNC(=O)c3cccc(OC)c3OC)C2)c1` (stereo not shown), for which the “hERG current change (%, negative = inhibition) at 10uM” value is recorded as -9.11%. Under `CCOC(=O)c1cc2sc(C)cc2n1CC(=O)N1CCOCC1` stands 7.06%; under `Cc1ccc2c(c1)sc(C)[n+]2CCCS(=O)(=O)[O-]`, 29.7%; under `COC(=O)c1c(C)c2c(C)cc3ccccn3c-2c1C(=O)OC`, -4.02%. Under `CCC(C)[C@H](NC(=O)N1CCCCCC1)C(=O)OC` (stereo partly shown) stands 5.25%; under `O=C(NCc1cccc(Cl)c1)C1CCC(=O)N(CCN2CCOCC2)C1` (stereo not shown), 20.5%; under `CS(=O)(=O)N1CCN(C2C3CC4CC(C3)CC2C4)CC1.O=C(O)C(=O)O` (stereo not shown), 26.3%. As to `COC(=O)C1C2CCC(C2)C1C(=O)OCC(=O)c1ccc(C)cc1` (stereo not shown), the “hERG current change (%, negative = inhibition) at 10uM” value is -19.5%. Under `Cc1ccc2nc(-c3ccccc3O)c(Nc3ccc4c(c3)OCCO4)n2c1` stands 9.98%; under `CC(C)C(C(=O)NC(C)(C)C)N(CCN1CCOCC1)C(=O)CNS(=O)(=O)c1ccccc1` (stereo not shown), 0.875%; under `CCOc1ccccc1-n1c(SCC(=O)Nc2ccccc2C(=O)O)nc2ccccc2c1=O`, 8.39%. Under `Cc1cccc(N2CCC(N3CCN(C4CCCCC4)C(CCO)C3)CC2)c1C` (stereo not shown) stands -42.7%; under `CC(=C/c1ccco1)/C=N/NC(=O)Cc1cccn1C`, -6.63%; under `CCOC(=O)CNc1c(-c2ccc(O)cc2)nc2ccc(Cl)cn12.Cl`, -39.7%. For the molecule `Cc1cccc(OCC(=O)Nc2ccc(NC(=O)c3ccco3)c(C)c2)c1`, the “hERG current change (%, negative = inhibition) at 10uM” value came to -15.3%.

On to `COc1ccccc1N1CCN(C(=O)/C=C/c2ccc3c(c2)OCO3)CC1`, for which the “hERG current change (%, negative = inhibition) at 10uM” value was -10.5%.

Turning to `CCOc1ccccc1NC(=O)C(NCCc1ccc(OC)cc1)c1ccccc1` (stereo not shown), the “hERG current change (%, negative = inhibition) at 10uM” value was -4.48%. On to `O=C(CSc1ccc2nnc(-c3ccccc3)n2n1)N1CCCc2ccccc21`, for which the “hERG current change (%, negative = inhibition) at 10uM” value is recorded as -62.7%. With `CCCC(C)NC(=O)c1sc2nc3n(c(=O)c2c1C)CCC3` (stereo not shown), the “hERG current change (%, negative = inhibition) at 10uM” value is -6.29%. As to `CCOc1ccc(NC(=S)N2CCC(N(C)CCN3CCOCC3)CC2)cc1`, the “hERG current change (%, negative = inhibition) at 10uM” value is reported as -15.9%. In the case of `COc1cc(Nc2c3c(nc4ccccc24)CCC3)cc(OC)c1OC` it was -60%. In the case of `CCCCN(CCCC)C(=O)c1cc(Cl)ccc1[N+](=O)[O-]` it was -1.4%; in that of `CCCn1c(CNC(=O)Cc2ccccc2)nc2ccccc21`, -21.3%; in that of `O=C(c1ccc(-c2ccccc2)c(F)c1)C1CCCN(CCO)C1` (stereo not shown), -44.8%. In the case of `Br.CC(C)(C)c1ccc(C2=CSC3=NCCN23)cc1` it was -55.8%; in that of `CC1(C(=O)N2CCC(CO)(Cc3cccc(C(F)(F)F)c3)CC2)CC1`, 4.02%.

`CN(C)S(=O)(=O)n1cnc([C@H]2c3c(ncn3Cc3ccccc3)C[C@H]3COC(=O)[C@@H]32)c1`: the “hERG current change (%, negative = inhibition) at 10uM” value is listed as -4.15%. For the molecule `O=C(CSc1nc2ccccc2c(=O)n1Cc1ccco1)NCCN1C(=O)CSC1=O`, the “hERG current change (%, negative = inhibition) at 10uM” value is listed as -61.4%. For the molecule `Cc1c(C(=O)N2CCCCC2)nn(-c2ccc(Cl)cc2)c(=O)c1C#N`, the “hERG current change (%, negative = inhibition) at 10uM” value was -17.5%. Under `CC(/C=N\NC(=O)CN1CCN(Cc2ccccc2)CC1)=C\c1ccco1` stands -53.6%. Under `Oc1c(-c2cc(-c3ccco3)[nH]n2)ccc2ccccc12` stands 13.7%. Under `CC1CCCN(CCOCCSc2ccccc2)C1.O=C(O)C(=O)O` (stereo not shown) stands -34.5%; under `Cc1ccccc1NC(=O)Cn1c(CCC(=O)O)ccc1-c1cccs1`, 15.4%. As for `CSc1ccc(CN2CCC(n3nccc3NC(=O)C3CCOC3)CC2)cc1` (stereo not shown), the “hERG current change (%, negative = inhibition) at 10uM” value is -67.8%. Under `COc1ccc(-n2c(C)cc(/C=C3/SC(=S)N(C)C3=O)c2C)cc1` stands 20.7%; under `Cc1sc(NC(=O)c2ccccc2)c(C(c2ccc(Cl)cc2)N2CCN(CCO)CC2)c1C` (stereo not shown), -4.47%.
